# Assay results reported in PubChem BioAssay AID1851 (National Center for Advancing Translational Sciences (NCATS), 2009).
# About 5,800 (36%) of roughly 16,000 compounds were called active. Another 23% or so got no clear call; they are omitted. The list shows a part of the results. Unmarked numbers belong to inactive results. Calls come from the whole dose curve; as a rule, active = well fitted curve in the direction sought with a large enough effect; inconclusive = small, poorly fitted or top-dose-only effect, or effect the other way; inactive = no such curve, though single readings can be large or run the other way.
# Target: Cytochrome P450 2C19 (Homo sapiens) (UniProt P33261)
# Experiment: Cytochrome panel assay with activity outcomes
# Conditions: recombinant CYP, pro-luciferin dealkylation, luminescence, p450-cyp2c19; series mostly up to 57.1 µM; activity, negative = inhibition: at the top concentration
# % is set by controls: 0 for no effect and ±100 for the full control effect.
# Chain of Cytochrome P450 2C19 (Homo sapiens) (P33261 whole entry, looked up): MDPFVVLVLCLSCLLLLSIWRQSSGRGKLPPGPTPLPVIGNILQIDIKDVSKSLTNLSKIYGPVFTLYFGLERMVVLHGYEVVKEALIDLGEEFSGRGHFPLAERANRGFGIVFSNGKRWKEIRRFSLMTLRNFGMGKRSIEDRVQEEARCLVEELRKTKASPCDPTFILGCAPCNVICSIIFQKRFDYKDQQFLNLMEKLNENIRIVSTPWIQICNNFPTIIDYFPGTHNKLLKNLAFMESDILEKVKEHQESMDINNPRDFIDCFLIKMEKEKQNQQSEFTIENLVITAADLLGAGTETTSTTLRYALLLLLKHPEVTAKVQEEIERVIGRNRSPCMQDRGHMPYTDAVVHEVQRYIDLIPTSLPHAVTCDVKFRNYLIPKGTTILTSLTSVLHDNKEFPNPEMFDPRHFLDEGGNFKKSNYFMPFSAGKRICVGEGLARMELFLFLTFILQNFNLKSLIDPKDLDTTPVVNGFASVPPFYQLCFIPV
SMILES,"activity, negative = inhibition",AC50
Clc1ccc(CO[C@@H](Cn2ccnc2)c2ccc(Cl)cc2Cl)cc1,,0.0631 µM (active)
O=C1C(=O)c2ccccc2C(O)=C1C1CCC(c2ccc(Cl)cc2)CC1 (configuration not stated),-17% [at 25.6 µM],
C[C@@H]1/C=C\CC(=O)OC[C@H]2O[C@@H](C=C[C@@H]2O)[C@H](C)/C=C\CC(=O)OC[C@H]2O[C@H]1C=C[C@@H]2O,-20.1% [at 11.4 µM],
COc1ccc2c(c1)-c1ccccc1S(=O)(=O)N2C,,14.1 µM (active)
O=C(NCc1cccs1)C1CCN(S(=O)(=O)c2cccc3nsnc23)CC1,-20.4%,
CNc1cc(-c2c(C)noc2C)ncn1,-0.312%,
COc1ccc(CNc2ncnc3ccc(-c4ccc(C(=O)N(C)C)cc4)cc23)c(OC)c1,,15.8 µM (active)
Cc1ccc(NC(=O)/C(=C\c2ccc3c(c2)OCO3)NC(=O)c2ccco2)cc1,-26.4%,
O=C(Cn1nnc(-c2ccccc2)n1)OCc1ccccc1,,3.98 µM (active)
S=c1[nH]nc(C2CCCCC2)n1/N=C/c1cccs1,,0.708 µM (active)
O=C(CN1C(=O)c2ccccc2C1=O)NC1(C(=O)O)CCCC1,20.8% [at 11.4 µM],
CCN(C1CCCCC1)S(=O)(=O)c1ccc(S(=O)(=O)NCc2ccncc2)cc1,,1.58 µM (active)
O=S(=O)(O)C1CCNCC1,12.3%,
Cc1ccnc2nc(C(=O)OCC(=O)Nc3ccc4c(c3)OC(F)(F)O4)nn12,-13.2%,
Nc1nc(N)c2nn(-c3ccc(C(=O)O)cc3)nc2n1,19.9% [at 11.4 µM],
COC(=O)CSC1=C(C#N)C(c2cccc(F)c2)CC(=O)N1 (configuration not stated),,11.2 µM (active)
COc1ccc(NC(=O)N2CCCC3(CCN(S(=O)(=O)c4ccccc4)CC3)C2)cc1,-9.43%,
Cc1cc(C)c(C#N)c(OCC(=O)c2ccc(Br)cc2)n1,,3.16 µM (active)
C[C@@H](C(=O)NCc1cccc2ccccc12)[C@H]1C[C@]1(C)[C@H](NC(=O)OCc1ccccc1)c1ccccc1,,2.51 µM (active)

SMILES,"activity, negative = inhibition",AC50
CC(=O)Nc1ccc(-c2cc(C(=O)O)c3cc4ccccc4cc3n2)cc1,9.44% [at 11.4 µM],
Clc1ccccc1-c1nc(-c2ccccc2)n[nH]1,,17.8 µM (active)
CC(=O)N=c1sc(S(N)(=O)=O)nn1C,,inactive
CC1CN(C(=O)CN2C(=O)NC3(CCCCCC3)C2=O)CC(C)O1 (configuration not stated),-25.4%,
CCC1(C)Cc2c(sc3nnn(CC(=O)Nc4cccc5ccccc45)c(=O)c23)CO1 (configuration not stated),,15.8 µM (active)
COc1cc(NC(=O)c2c(F)cccc2F)nc(OC)n1,-15.5%,
CC1=C/C(=C(/c2ccc(O)c(C)c2)c2ccccc2C(=O)O)C=CC1=O,,0.00316 µM (active)
Cc1ccc(CS(=O)(=O)CCC(=O)NCCCOC(C)C)cc1,-10.4%,
Cc1ccccc1-c1ccc2ncnc(NC3CC3)c2c1,,1.26 µM (active)
O=C(O)[C@@H]1[C@@H]2C[C@H]([C@@H](Br)[C@H]2N2C(=O)CCC2=O)[C@@H]1C(=O)O,39.9% [at 11.4 µM],
Cc1cccc(C)c1NC(=O)CS(=O)CC(=O)Nc1ccc(F)cc1F (configuration not stated),-53.4%,
Cc1c(NC(=O)C(Sc2ccccc2)c2ccccc2)cccc1[N+](=O)[O-] (configuration not stated),,0.891 µM (active)
Nc1ncnc2c([C@@H]3O[C@@H](CO)[C@H](O)[C@@H]3O)nsc12,20.7% [at 11.4 µM],
CCOc1cc(/C=N/n2cnnc2)c(Br)cc1O,,10 µM (active)
Cn1c(=O)c2c(nc(Cl)n2Cc2ccc(Cl)c(Cl)c2)n(C)c1=O,,2 µM (active)
O=C(COc1ccc2ccccc2c1)Nc1ccc(Cc2ccncc2)cc1,,0.178 µM (active)
O=C(NCCNS(=O)(=O)c1ccc(Cl)cc1)c1cc(OCC(F)(F)F)ccc1OCC(F)(F)F,,2.51 µM (active)
O=c1oc2c(Cl)cc(Cl)cc2cc1-c1nnc(Nc2ccccc2F)s1,,inactive
CO/N=C(/CNC(=O)c1cccc(Cl)c1)c1ccc(Cl)cc1,,0.708 µM (active)

SMILES,"activity, negative = inhibition",AC50
O=C(O)c1cccnc1Nc1cccc(C(F)(F)F)c1,12.3% [at 25.6 µM],
O=C(O)[C@@H]1Cc2c([nH]c3ccccc23)[C@@H](CCCCO)N1,17.4% [at 11.4 µM],
CNC(=S)NNC(=O)COc1ccccc1C,-29%,
CN(C)[C@H]1C(=O)C(C(=O)NCN2CCCC2)=C(O)[C@]2(O)C(=O)C3=C(O)c4c(O)cccc4[C@](C)(O)[C@H]3C[C@H]12,-26.1% [at 11.4 µM],
CN(Cc1cc(C(C)(C)C)cc(Br)c1O)Cc1cc(C(C)(C)C)cc(Br)c1O,,3.16 µM (active)
CN1CCCN(C2C3CC4CC(C3)CC2C4)CC1 (configuration not stated),-11.6%,
c1cc(NNc2cccc(-c3nn[nH]n3)c2)cc(-c2nn[nH]n2)c1,14.6% [at 11.4 µM],
CCOC(=O)C1=C(C)NC(C)=C(C(=O)OC)[C@@H]1c1cccc([N+](=O)[O-])c1,,0.126 µM (active)
CCOC(=O)c1c(C(C)(C)C)oc2ccc(O)cc12,,3.98 µM (active)
Cc1nc2c(ccc3nc(NC(=O)c4ccc5c(c4)OCCO5)sc32)s1,,2.51 µM (active)
CCCn1nc(C(=O)NCC(C)(C)N2CCOCC2)c2ccccc2c1=O,,17.8 µM (active)
CN(C)c1ccccc1CN1CCCN(Cc2ccccc2N(C)C)C1c1ccncc1,-28.5% [at 11.4 µM],
Cc1cc(/C=N/n2cnnc2)c(C)n1-c1ccc(OCc2ccccc2F)cc1,,2 µM (active)
CO[C@@H]1COC(=O)C/C=C\[C@H](C)[C@H](OC)COC(=O)[C@H]2CCCN2C(=O)C/C=C\[C@H]1C,3.47% [at 11.4 µM],
CC(C)Oc1cccc(C(=O)NC(=S)N2CCN(c3ccc(C(F)(F)F)cc3[N+](=O)[O-])CC2)c1,,8.91 µM (active)
CCOC(=O)C1CCN(C(=O)c2ccccc2NC(C)=O)CC1,-27.7%,
O=[N+]([O-])c1ccc([C@@H](Nc2ccccc2)c2ccc3cccnc3c2O)cc1,,3.98 µM (active)
COc1ccc(C(=O)CN2CCN(c3ccc(F)cc3)CC2)cc1OC,,14.1 µM (active)
C[C@H](C(=O)c1ccccc1)[C@@H](c1ccccc1)N1CCOCC1,,1.58 µM (active)
